FPRL1 ligand = human FPRL1 ligands by binding competition, primary screen, cell-based, FPR counter-screen, flow cytometry; FPRL1-expressing cells, fluorescent ligand binding inhibition; AID 441, 2006; 24,000 tested, 0.3% active; inhibition, % (test concentration not listed); N-formyl peptide receptor 2 (Homo sapiens), P25090
LNCaP diff act = activators of LNCaP prostate cell differentiation, primary screen, flow cytometry side scatter. 4 d. 24,000 tested, 0.56% active. side scatter shift, % at 10 µM;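 active means side scatter shift above 30%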;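 further: androgen-responsive LNCaP prostate cancer cells in charcoal-stripped serum medium; higher shift means more granular cells and more differentiation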
Jurkat autofluor = compound autofluorescence on Jurkat cells, primary screen, artefact control for VLA-4 allosteric ligand project, cell-based, flow cytometry; fluorescence ratio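 (tested at 10 µM compound in the well)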; hits give high values; 1 = vehicle-only cell background; 24,000 tested, 0.61% active; AID 576, 2007;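 active means fluorescence ratio above 2.44, which is 1 plus 3 SD of all ratios; inconclusive means signal too bright to measure linearly, ratio around 10 or more; inactive means fluorescence ratio below 2.44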;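 further: green fluorescence of cells measured with 488 nm excitation and 530 nm emission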
VLA-4 agonist = enhancers of LDV-FITC binding to VLA-4 integrin, primary screen, Jurkat cells, flow cytometry | activation, % at 10 µM (by protocol) | 24,000 tested, under 10 active | AID 528, 2006;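 active means fluorescent ligand binding to cells raised by more than 40% of the manganese-induced maximum; inconclusive means compound's own fluorescence above 85% of the ligand control signal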
FPR ligand = human FPR ligands by binding competition, primary screen, cell-based, FPRL1 counter-screen, flow cytometry; fMet-Leu-Phe receptor (Homo sapiens), P21462; FPR-expressing cells, fluorescent ligand binding; inhibition, % (concentration not given with the values); 24,000 tested, 0.74% active
Target sequence (P21462 whole entry, looked up): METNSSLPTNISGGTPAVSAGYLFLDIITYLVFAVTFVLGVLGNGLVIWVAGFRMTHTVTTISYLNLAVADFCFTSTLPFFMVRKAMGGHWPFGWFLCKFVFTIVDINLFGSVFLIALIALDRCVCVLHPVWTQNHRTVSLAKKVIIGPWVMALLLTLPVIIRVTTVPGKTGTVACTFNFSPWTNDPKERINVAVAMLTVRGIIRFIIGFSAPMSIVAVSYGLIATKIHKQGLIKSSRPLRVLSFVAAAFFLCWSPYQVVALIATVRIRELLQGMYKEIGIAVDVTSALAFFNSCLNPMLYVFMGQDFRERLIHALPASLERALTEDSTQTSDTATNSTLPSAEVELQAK
VLA-4 antagonist = inhibitors of LDV-FITC binding to Mn2+-activated VLA-4, primary screen, Jurkat cells; LDV-FITC binding with Mn2+, flow cytometry; 100% = Mn2+-driven binding gain fully reversed; 24,000 tested, 0.2% active; inhibition, % at 10 µM (by protocol);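 active means inhibition above 50%; inconclusive means compound itself fluorescent, judged against control cell fluorescence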
Each line names hits and unclear results; the compound was inactive in the other large screens. In the library only some 1.9% were active in any assay of this set; here they are far more common. Unless noted, no stated cut-off is given here; in the data, active means inhibition above about 30%; inconclusive means no clear call, values can overlap the other calls; inactive means below that.

COCCN1C(=O)C(=O)/C(=C(/O)c2cccc(S(=O)(=O)N(C)C)c2)C12C(=O)N(C)c1ccccc12 (stereo unspecified)	none
CC1(C)S[C@@H]2[C@H](NC(=O)Cc3ccccc3)C(=O)N2[C@H]1C(=O)O	FPR ligand 48
CCCN(CCC)CCNC(=O)C(NS(=O)(=O)c1ccc2c(c1)CCC(=O)N2)c1ccccc1 (stereo unspecified)	none
COc1ccccc1-n1c(CNC(=O)c2ccco2)nnc1SCC(=O)Nc1cc(C)ccc1C	none
CCN1C2=NCCCN2c2cc(C)c(C)cc21	none
COc1ccc(OC)c(C2C(C(=O)c3cccs3)=C(O)C(=O)N2c2cc(C)on2)c1 (stereo unspecified)	FPR ligand 56 (no result: LNCaP diff act, Jurkat autofluor, VLA-4 agonist, VLA-4 antagonist)
COC(=O)c1[nH]c(C)c(/C(O)=C2\C(=O)C(=O)N(CCCN3CCOCC3)C2c2ccccn2)c1C (stereo unspecified)	FPR ligand 38
Cc1cc(N2CCN(C3CCCC3)CC2)n2c(nc3ccccc32)c1C#N	none
CCOC(=O)C1CCN(C(=O)CCNC(=O)c2cc(OC)c(OC)c(OC)c2)CC1	VLA-4 agonist inconclusive, VLA-4 antagonist inconclusive
CCn1c(N)c(C(=O)NCc2ccco2)sc1=S	none
O=c1[nH]c(NCc2ccccc2)nc2c1CCCC2	none
CCn1c(=O)c2cc(C(=O)N3CCN(C(=O)c4ccco4)CC3)sc2c2ccccc21	none
Cc1ccc(NC(=O)CC2Nc3ccccc3NC2=O)cc1Cl (stereo unspecified)	Jurkat autofluor 6.7, VLA-4 agonist inconclusive, VLA-4 antagonist inconclusive
N#CC1=C(N)SC(N)=C(C#N)C1CCc1ccccc1	Jurkat autofluor 2.9, VLA-4 agonist inconclusive, VLA-4 antagonist inconclusive
COC(=O)c1ccc(C2/C(=C(/O)c3ccc(OC)cc3)C(=O)C(=O)N2Cc2ccco2)cc1 (stereo unspecified)	FPR ligand 38 (no result: LNCaP diff act, Jurkat autofluor, VLA-4 agonist, VLA-4 antagonist)
O=S(=O)(CCOc1ccccc1)c1nc2ccccc2[nH]1	none
COc1ccc(-c2cn3cccnc3n2)cc1NC(=O)C1CCCC1	FPRL1 ligand 74
Cc1c(CCC#N)c(N2CCN(C3CCCCC3)CC2)n2c(nc3ccccc32)c1C#N	Jurkat autofluor 8.6, VLA-4 agonist inconclusive, VLA-4 antagonist inconclusive
O=C(OCn1nnc2ccccc2c1=O)C1CCN(S(=O)(=O)c2cccs2)CC1	none
COc1ccccc1-n1c(CNC(=O)c2ccco2)nnc1SCC(=O)Nc1ccc(F)cc1	FPR ligand 47
CCOc1ccccc1NC(=O)CC1Nc2cc(C)c(C)cc2NC1=O (stereo unspecified)	Jurkat autofluor 4.9, VLA-4 agonist inconclusive, VLA-4 antagonist inconclusive
CC(C)OC(=O)c1nnn(-c2nonc2N)c1CN1CCc2ccccc2C1	VLA-4 agonist inconclusive, FPR ligand 43, VLA-4 antagonist inconclusive
O=C(c1cccn2c(=O)c3ccc(Cl)cc3nc12)N1CCN(Cc2ccc3c(c2)OCO3)CC1	none
CCCCC[C@H](O)/C=C/[C@H]1C=CC(=O)[C@@H]1C/C=C\CCCC(=O)O	VLA-4 agonist 42
O=c1[nH]c(N2CCCCC2)nc2c1CCCC2	none
COC(=O)Cn1c(=O)c2c(nc3n2CC(C)CN3c2ccc(C)c(C)c2)n(C)c1=O (stereo unspecified)	none
Cc1nc2c(C#N)c[nH]n2c(=O)c1Cc1ccccc1	FPR ligand 40 (no result: LNCaP diff act, Jurkat autofluor, VLA-4 agonist, VLA-4 antagonist)
CCOC(=O)CC(C#N)c1cn(C)c2ccccc12 (stereo unspecified)	Jurkat autofluor 2.8, VLA-4 agonist inconclusive, VLA-4 antagonist inconclusive
COc1cccc(N2CCN(c3ncnc4c3[nH]c3ccc(F)cc34)CC2C)c1 (stereo unspecified)	VLA-4 antagonist 95
COc1ccc2ccccc2c1C1CC(=O)N2CN(Cc3ccco3)CSC2=C1C#N (stereo unspecified)	VLA-4 agonist inconclusive, VLA-4 antagonist inconclusive
COc1cc(NS(=O)(=O)c2ccc(Br)s2)cc(OC)c1	FPRL1 ligand inconclusive, Jurkat autofluor 4.5, VLA-4 agonist inconclusive, VLA-4 antagonist inconclusive
CC(=O)Nc1ccccc1O	none
COc1ccc(NC(=O)CSc2nccn2-c2ccccc2)c(OC)c1	none
CC(C)CC(NS(=O)(=O)c1ccc2c(c1)oc(=O)n2C)C(=O)NCc1cccnc1 (stereo unspecified)	none

Screening results deposited in PubChem by NMMLSC.
